# Rows were chosen to be rich in hits. Some 21% of all compounds tested hit in one or more screens of this group.
# TDP1 cell noCPT – qHTS for Inhibitors of human tyrosyl-DNA phosphodiesterase 1 (TDP1): qHTS in cells in absence of CPT. DT40 Tdp1-/- hTDP1 cells, no CPT, ATP luminescence, 48 h. Potency, µM (top dose mostly 46.2 µM), usual class: inhibitors. 420,000 compounds, 15% hits. AID 686978, 2013; also: nearly all actives have a fitted effect of over 55% in size
#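 Chicken DT40 Tdp1-/- cells complemented with human TDP1, screened without camptothecin (DMSO vehicle only), 400 cells/well. Compounds pin-transferred, cells incubated at 37 °C for at least 48 hr. Growth read as ATP-dependent luminescence (CellTiter-Glo, 30 min at RT).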
# D3 ag – qHTS of D3 Dopamine Receptor Agonist: qHTS; D3R DiscoveRx beta-arrestin cells, luminescence, 90 min; max activation, %; 410,000 compounds, 0.58% hits; in the data active = max activation above about 30%
# Target sequence (P35462 whole entry, looked up): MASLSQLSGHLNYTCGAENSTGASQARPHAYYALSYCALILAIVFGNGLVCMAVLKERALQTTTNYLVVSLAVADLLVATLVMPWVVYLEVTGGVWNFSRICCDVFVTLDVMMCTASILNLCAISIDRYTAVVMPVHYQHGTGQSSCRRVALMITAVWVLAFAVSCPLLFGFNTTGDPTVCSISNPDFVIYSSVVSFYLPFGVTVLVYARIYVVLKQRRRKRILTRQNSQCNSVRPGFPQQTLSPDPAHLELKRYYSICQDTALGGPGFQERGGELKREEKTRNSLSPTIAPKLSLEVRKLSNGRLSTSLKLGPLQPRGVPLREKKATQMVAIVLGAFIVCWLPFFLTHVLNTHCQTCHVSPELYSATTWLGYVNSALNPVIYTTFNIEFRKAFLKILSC
#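 Agonist mode: compounds and dopamine controls were applied to plated cells for 90 min at 37 degrees C after an overnight attachment at 1500 cells/well. Luminescent read-out followed 30 - 60 minutes at room temperature with DiscoveRx detection reagent.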
# D3 antag – qHTS of D3 Dopamine Receptor Antagonist: qHTS; D(3) dopamine receptor (Homo sapiens), P35462; D3R cells, DiscoveRx beta-arrestin luminescence, antagonist mode; hits give low values; max response, negative = inhibition, %; 360,000 compounds, 2.5% hits; in the data active = max response below about -50%; inconclusive = no clear call, values can overlap the other calls
#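 Cells expressing the human receptor were seeded at 1500 cells/well, incubated overnight at 37 degrees C in 5% CO2, then exposed to library compounds with dopamine controls for 90 minutes at 37 degrees C before luminescent detection.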
# IL1B secr inh – qHTS for Inhibitors of Inflammasome Signaling: IL-1-beta AlphaLISA Primary Screen; 360,000 compounds, 4.7% hits; activity change, % at 57.5 µM; THP-1 LPS/ATP IL-1B secretion, AlphaLISA, 16 h; hits give low values; in the data active = activity change below about -50%; inconclusive = mostly about -30% to -49%
#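 THP-1 cells pretreated 1 hr with compounds (up to 57.5 uM final), then stimulated with LPS (250 ng/mL final) plus ATP (1.25 mM final); secreted IL-1B measured by AlphaLISA after 16 hr, decreased signal indicating inhibition.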
# TDP1 cell CPT – qHTS for Inhibitors of human tyrosyl-DNA phosphodiesterase 1 (TDP1): qHTS in cells in presence of CPT; chicken DT40 Tdp1-/-;hTDP1 cells + 20 nM CPT, ATP luminescence, 48 h; Potency, µM (titrated, usually from 46.2 µM), hits mostly inhibitors; 420,000 compounds, 12% hits; AID 686979, 2013; also: nearly all actives have a fitted effect of over 55% in size
#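 Chicken DT40 Tdp1-/- cells stably complemented with human TDP1 were seeded at 400 cells/well in medium containing 20 nM camptothecin, exposed to pin-transferred compounds, and grown at 37 °C for at least 48 hr. Viability was read as ATP luminescence.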
# ClpP mod – qHTS Assay for Activators of ClpP; ATP-dependent Clp protease proteolytic subunit (Bacillus subtilis (strain 168)), P80244; purified B. subtilis ClpP, FRET peptide cleavage, 20 min; Potency, µM (highest dose often 57.5 µM); 340,000 compounds, 1.9% hits; active = well fitted falling curve with a large enough effect; inconclusive = small, poorly fitted or top-dose-only effect; inactive = no such curve, though single readings can be large or run the other way; also: the source files actives as falling curves though it sought activators and does not explain the sign; nearly all actives have a fitted effect of over 65% in size
# Target sequence (P80244 whole entry, looked up): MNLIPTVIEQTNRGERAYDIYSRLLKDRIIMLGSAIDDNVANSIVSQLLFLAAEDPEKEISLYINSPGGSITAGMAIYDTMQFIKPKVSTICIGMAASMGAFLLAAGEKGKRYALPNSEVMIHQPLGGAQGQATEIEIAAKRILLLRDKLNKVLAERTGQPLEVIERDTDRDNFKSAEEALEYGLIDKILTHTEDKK
#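 Buffer: 100 mM Tris/HCl pH8, 100 mM KCl, 0.05% low protease BSA, 2.5% glycerol, 0.01% Tween-20. ClpP 10 microg/mL final; 20 min RT; delta FRET normalized to ADEP and DMSO controls.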
# A number is an active result; . = inactive; ? = inconclusive; / = not tested or not shown; ! = not active in a repeat; [ ] = another dose, or the depositor's remark. Unless noted, calls follow the shape of the dose curve; as a rule, active = well fitted inhibition curve with a large enough effect; inconclusive = small, poorly fitted or top-dose-only effect; inactive = flat fitted curve, though single readings scatter.
SMILES,TDP1 cell noCPT,D3 ag,D3 antag,IL1B secr inh,TDP1 cell CPT,ClpP mod
N#Cc1ccc(Nc2nc(-c3ccc(O)cc3O)cs2)cc1C(F)(F)F,10.3µM,.,.,-100.7,13µM,.
CCOC(=O)c1cccc(NC(=O)c2cc3c(=O)n(Cc4cccnc4)ccc3nc2C)c1,?,.,/,/,?,.
COc1ccc(OC)c(NC(=O)C2(C)CCN2Cc2ccccc2OC(F)F)c1 (stereo not drawn),16.4µM,91.8,.,.,?,.
Cc1ncnc2nc[nH]c12,1.8µM,/,/,/,1.8µM,.
CCOC(=O)c1c(CN2CCOCC2)n(-c2ccccc2)c2cc(Br)c(O)c(CN(C)C)c12,?,.,.,?,?,.
COc1ccc(CNC(=O)c2ccc(CNS(=O)(=O)c3ccc(F)cc3)cc2)cc1,.,.,/,/,.,.
O=C(c1ccco1)c1cn(CCOc2ccc(F)cc2)c2ccccc12,?,.,/,/,?,?
COc1ccc(N/C(N)=N/c2nc(C)cc(C)n2)c(OC)c1,12µM,.,.,-76,26µM,/
Cc1ccc2[nH]c(=O)c(C3C(C#N)=C(N)Oc4c3ccc3cccnc43)cc2c1 (stereo not drawn),21µM,.,?,?,21µM,.
CCOC(=O)Cc1nnc(NC(=O)C(CC)Sc2nc(C)cc(=O)[nH]2)s1 (stereo not drawn),16µM,.,.,.,?,.
N/C(=N/OCc1cccc([N+](=O)[O-])c1)c1nonc1N,?,.,.,.,.,11µM
OCCN1CCN(Cc2ccc3c(c2)CN(Cc2ccc4ccccc4c2)CCO3)CC1,.,/,/,/,.[9.04 µM],/
O=C(COCc1cc(-c2ccc3c(c2)OCO3)on1)N1CCN(c2cccc(C(F)(F)F)c2)CC1,23µM!,.,.,.,13µM,.
Cn1cc(-c2cc3n(n2)CCC(=O)N3CC(=O)NCc2ccc(Cl)cc2)c2ccccc21,.,.,/,/,.,.
CC(=O)n1cc([C@@H]2C=C(C(=O)N3CCN(C)CC3)O[C@H](OCc3ccc(CO)cc3)C2)c2ccccc21,.,.,.,.,?,.
CC1(C(=O)N2CCCCC2)CCN1C(=O)c1ccccc1CCc1ccccc1 (stereo not drawn),14.6µM,.,.,.,?,.
N#Cc1nc(Cc2ccccc2)oc1N1CCN(c2ccccc2)CC1,?,.,.,?,10µM,.
CC(NC(=O)/C=C/c1cnc2ccccc2n1)C12CC3CC(CC(C3)C1)C2 (stereo not drawn),18µM,.,.,.,?,?
COc1ccccc1N1CCN(CCC(=O)Nc2cccc(F)c2)CC1,?,.,-111,.,?,.
O=C(NNC(=O)c1ccccc1C(=O)O)c1ccc(O)cc1,?,.,.,.,.,/
NC(=O)N/N=C\c1cc(Br)ccc1O,?,.,?,.,.,.
CCCc1[nH]nc2c1C(c1ccc(OC)cc1OC)C(C#N)=C(N)O2 (stereo not drawn),.,.,.,.,.,.
CCCCc1nn2c(=O)cc(COC(=O)c3ccc4c(c3)OCO4)nc2s1,.,.,/,/,.,.
CN1CCC(N(C)S(=O)(=O)c2ccc(NC(=O)COc3cccc(Cl)c3)cc2)CC1,?,.,.,.,?,.
C/C(=N\NC(=O)CNC(=O)c1cccs1)c1ccc(Cl)c(Cl)c1,?,.,.,.,2.6µM,.
SMILES,TDP1 cell noCPT,D3 ag,D3 antag,IL1B secr inh,TDP1 cell CPT,ClpP mod
CCOc1ccccc1NC(=O)COc1ccc(S(=O)(=O)NC2CCCCC2)cc1,?,.,/,/,?,.
COc1ccc(-c2csc(C(O)c3ccc(OC)cc3)n2)cc1 (stereo not drawn),?,.,.,.,?,.
CCOC(=O)C1(CCOc2ccccc2)CCN(Cc2cc(OC)ccc2OC)CC1,15µM,.,.,.,?,.
Cn1cccc1-c1nc2ccc(NC(=O)c3cccs3)cc2[nH]1,16µM,.,.,?,?,.
Cc1ccc(NC(=O)COC(=O)CCc2c[nH]c3ccccc23)c(C)c1,?,.,.,.,?,.
COc1cccc(CN(C)C(=O)c2cc(-c3ccc(OC)c(OC)c3)nc3ccccc23)c1,?,34,.,.,15µM,?
CCCCN(C=O)c1c(CC)nc2c(OCc3ccc(S(C)(=O)=O)cc3)cccn12,?,.,.,.,.,.
Cc1cc(C)c2oc(-c3ccc(NC(=O)c4cc(Br)ccc4Cl)cc3)nc2c1,?,.,/,/,?,20µM
O=C(CNC(=O)c1ccc(Cl)cc1Cl)OC1CCCCC1=O (stereo not drawn),.,.,.,.,.,.
Cc1ccc2c(=O)cc(C(=O)Nc3sc4c(c3C(=O)NCc3ccccc3)CCCC4)oc2c1C,.,.,/,/,.,.
CN(C(=O)CO/N=C/c1ccc(Cl)cc1)c1ccccc1,.,.,.,-51,.,.
COC(=O)N1CCC2(CC1)CCN(c1ncccn1)CC2,.,/,/,/,.,/
CCOc1cc(N2CCOCC2)c(OCC)cc1NC(=O)c1cc(-c2ccco2)nc2ccccc12,23.1µM,.,.,.,?,.
Cc1cccc(CNC(=O)c2ccc3nc(-c4ccccc4)c(-c4ccccc4)nc3c2)c1,?,.,/,/,20.6µM,?
CCOc1ccccc1CNC(=O)CCCn1c(=O)c2cccn2c2ccc(F)cc21,12µM,.,/,/,?,?
CCN(CC)CCCN=C1N[C@@H](c2cccc(F)c2)C(C(=O)OC)=C(C)N1Cc1ccccc1,?,.,.,.,?,.
COc1ccccc1N1CCN(C(=O)CCC(=O)N2CCN(c3ccc(F)cc3)CC2)CC1,?,.,.,.,.,.
CCN(CC)CCSc1nc2c([nH]1)c(=S)n(C)c(=O)n2C,5.2µM,.,.,.,4.1µM,.
CCN1C(=NCc2cccc(Cl)c2)N[C@@H](c2cccc(C(F)(F)F)c2)C(C(=O)OC)=C1C,?,/,/,/,11.2µM,.
CCCOC(=O)c1c(NC(=O)c2cc3ccccc3c(=O)o2)sc2c1CCC(C)C2 (stereo not drawn),.,.,/,/,.,.
CCOc1cc2sc(N3CCC(C(=O)Nc4ccc(C(C)C)cc4)CC3)nc2cc1Br,?,.,/,/,?,.
C=CCC[C@@H](Cc1ccc(F)cc1)C(=O)OC[C@H]1CCCN1C(=O)[C@@H](CC=C)CC(=O)N[C@H](CO)Cc1ccccc1,?,.,.,.,?,.
Cn1cc(CN2CCC(N3CCNC(=O)CC3)CC2)c(-c2ccccc2F)n1,.,.,.,.,.,.
Cc1ccc(NCC(=O)Nc2cccc(S(=O)(=O)N(C)C)c2)cc1S(=O)(=O)N1CCCCCC1,7.3µM,.,.,?,8.2µM,.
Cn1c2ccc(F)cc2c2nnc(SCCN3CCCCC3)nc21,16µM,.,?,-60,?,.
N#Cc1cccnc1N1CCN(C(=O)c2ccco2)CC1,.,.,.,.,.,/

# Source: PubChem BioAssay
